Laboratory results from ChEMBL document CHEMBL3988442, “University of Dundee, Small-Polar-MMV Screening Library” (2021).

Molecular target: T1, Methionyl-tRNA synthetase, putative (Leishmania donovani (strain BPK282A1)) (UniProt E9BF75)
T1 sequence (whole entry): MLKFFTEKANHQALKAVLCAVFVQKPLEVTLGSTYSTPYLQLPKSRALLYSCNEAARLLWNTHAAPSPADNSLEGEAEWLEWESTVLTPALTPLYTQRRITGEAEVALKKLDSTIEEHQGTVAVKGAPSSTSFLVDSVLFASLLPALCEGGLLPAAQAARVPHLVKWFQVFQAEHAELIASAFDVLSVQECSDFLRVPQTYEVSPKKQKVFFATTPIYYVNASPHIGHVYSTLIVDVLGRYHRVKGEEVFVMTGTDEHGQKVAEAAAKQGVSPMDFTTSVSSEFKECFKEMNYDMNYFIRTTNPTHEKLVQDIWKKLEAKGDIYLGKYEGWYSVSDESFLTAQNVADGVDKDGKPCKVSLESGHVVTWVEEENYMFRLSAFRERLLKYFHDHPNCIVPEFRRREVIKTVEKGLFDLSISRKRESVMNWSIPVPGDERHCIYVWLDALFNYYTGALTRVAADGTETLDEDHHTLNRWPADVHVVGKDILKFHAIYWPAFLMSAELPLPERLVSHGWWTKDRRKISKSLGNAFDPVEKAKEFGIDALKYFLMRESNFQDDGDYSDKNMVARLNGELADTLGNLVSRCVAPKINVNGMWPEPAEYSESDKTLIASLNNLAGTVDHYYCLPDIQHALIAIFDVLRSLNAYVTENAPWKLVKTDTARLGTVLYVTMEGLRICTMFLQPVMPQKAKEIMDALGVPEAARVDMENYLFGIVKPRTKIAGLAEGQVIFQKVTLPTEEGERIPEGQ
Assay: Leishmania donovani Methionine tRNA synthetase (LdMetRS):v7. Dose response assay
Format: functional
Parameters: conc 80 nM, time 150 minutes

`Cn1ncc2c(NCCCO)nc(Nc3ccc(F)c(F)c3)nc21` was tested. Which PXC50 (BOTTOM 3.669470718, HILLSLOPE 1.210805745, MAX_EFFECT 80.79625293, TOP 84.65096449) did it give?
Its PXC50 is 5.1.

And the PXC50 (BOTTOM -1.663315364, HILLSLOPE 0.981462858, MAX_EFFECT 92.22222222, TOP 100.0)?
Its PXC50 is 4.94.

What about the PXC50 (BOTTOM -4.044672009, HILLSLOPE 0.90681659, MAX_EFFECT 92.93598234, TOP 107.9137749) of the same compound?
Its PXC50 is 4.87.

How did the PXC50 (BOTTOM 4.401789899, HILLSLOPE 1.374668367, MAX_EFFECT 53.02013423, TOP 100.0) turn out when `Cc1cc(C)n(CCCn2cncc2-c2ccc3c(c2)CC(C)N3C)n1` (configuration not stated) was run?
Its PXC50 is 4.02.

And the PXC50 (BOTTOM 5.049738187, HILLSLOPE 0.795238386, MAX_EFFECT 63.88888889, TOP 100.0)?
Its PXC50 is 4.3.

And the PXC50 (BOTTOM 6.889933183, HILLSLOPE 1.019311149, MAX_EFFECT 71.9237435, TOP 100.0)?
The PXC50 was 4.34.

And the PXC50 (MAX_EFFECT 6.666666667)?
The PXC50 was < 4.

And the PXC50 (MAX_EFFECT 21.73913043)?
Its PXC50 is < 4.

What does the source list for `NCC1CCN(C2CCN(c3ccc(-c4ccco4)cc3)CC2)C1` (configuration not stated)?
PXC50 (BOTTOM 4.43866672, HILLSLOPE 0.884621075, MAX_EFFECT 64.49275362, TOP 100.0): 4.31; PXC50 (BOTTOM 4.60090898, HILLSLOPE 1.046241477, MAX_EFFECT 65.98639456, TOP 92.93543159): 4.34; PXC50 (BOTTOM 4.64806131, HILLSLOPE 0.783599422, MAX_EFFECT 54.46584939, TOP 100.0): 4.09

`Cn1ncc2c(N3CCOCC3)nc(Nc3ccc(F)c(F)c3)nc21` was tested. Which PXC50 (BOTTOM 9.319609168, HILLSLOPE 1.297043796, MAX_EFFECT 53.57833656, TOP 67.28849304) did it give?
The PXC50 was 5.29.

And the PXC50 (MAX_EFFECT 10.12396694)?
Its PXC50 is < 4.

What about the PXC50 (MAX_EFFECT 42.73127753) of the same compound?
The PXC50 was < 4.

How did the PXC50 (BOTTOM -0.620934572, HILLSLOPE 1.091774088, MAX_EFFECT 59.15492958, TOP 100.0) turn out when `CCN(CC)c1ccc2ccc(C(=O)N3CCCCO3)cn12` was run?
Its PXC50 is 4.06.

And the PXC50 (BOTTOM -3.857934484, HILLSLOPE 1.704145188, MAX_EFFECT 56.25, TOP 100.0)?
Its PXC50 is 4.39.

What about the PXC50 (MAX_EFFECT 43.85964912) of the same compound?
The PXC50 was < 4.

What about the PXC50 (MAX_EFFECT 47.96296296) of the same compound?
Its PXC50 is < 4.

How did the PXC50 (BOTTOM -1.193557467, HILLSLOPE 1.40396169, MAX_EFFECT 57.36568458, TOP 100.0) turn out when `COc1ccccc1C(=O)NC(c1ccccn1)[C@H]1CC[C@H](CN)CC1` (some centres not stated) was run?
The PXC50 was 4.08.

And the PXC50 (BOTTOM -5.444679276, HILLSLOPE 1.669546179, MAX_EFFECT 75.83892617, TOP 100.0)?
The PXC50 was 4.3.

What about the PXC50 (BOTTOM -12.31313032, HILLSLOPE 1.366255023, MAX_EFFECT 79.86111111, TOP 100.0) of the same compound?
Its PXC50 is 4.41.

What about the PXC50 (MAX_EFFECT 0.790513834) of the same compound?
Its PXC50 is < 4.

What about the PXC50 (MAX_EFFECT 6.349206349) of the same compound?
The PXC50 was < 4.

For `OCCNc1nc(Nc2cccc(OC(F)(F)F)c2)nc2ccsc12`, which PXC50 (BOTTOM -3.252318024, HILLSLOPE 0.711277169, MAX_EFFECT 57.23140496, TOP 100.0) is on record?
Its PXC50 is 4.23.

What about the PXC50 (MAX_EFFECT 49.7098646) of the same compound?
Its PXC50 is < 4.

And the PXC50 (MAX_EFFECT 49.77973568)?
Its PXC50 is < 4.

For `O=C(N1CCOCC(O)C1)C1(c2ccc(Cl)cc2)CCC1` (configuration not stated), which PXC50 (MAX_EFFECT 0.0) is on record?
The PXC50 was < 4.

What about the PXC50 (MAX_EFFECT -0.875656743) of the same compound?
The PXC50 was < 4.

What about the PXC50 (MAX_EFFECT -1.449275362) of the same compound?
The PXC50 was < 4.

With `Cn1ncc2c(NCCO)nc(Cl)nc21` as the compound, how does the PXC50 (MAX_EFFECT 0.234192037) read?
Its PXC50 is < 4.

What about the PXC50 (MAX_EFFECT 8.148148148) of the same compound?
Its PXC50 is < 4.

And the PXC50 (MAX_EFFECT -0.662251656)?
Its PXC50 is < 4.

With `Cc1cc(C)n(-c2nc(N3CCCC(O)C3)c3c4c(sc3n2)CCCC4)n1` (configuration not stated) as the compound, how does the PXC50 (MAX_EFFECT 1.492537313) read?
Its PXC50 is < 4.

What about the PXC50 (MAX_EFFECT 6.004140787) of the same compound?
The PXC50 was < 4.

What about the PXC50 (MAX_EFFECT 6.832298137) of the same compound?
Its PXC50 is < 4.

And the PXC50 (MAX_EFFECT 7.036247335)?
The PXC50 was < 4.

Which results are given for `CC1COc2ccccc2N1C(=O)CCc1cscn1` (configuration not stated)?
PXC50 (MAX_EFFECT 3.401360544): < 4; PXC50 (MAX_EFFECT 4.347826087): < 4; PXC50 (MAX_EFFECT 6.479859895): < 4

What does the source list for `Cn1ncc2c(NCCO)nc(NCCN3CCOCC3)nc21`?
PXC50 (MAX_EFFECT 4.109589041): < 4; PXC50 (MAX_EFFECT 10.0): < 4; PXC50 (MAX_EFFECT 11.56069364): < 4

Which PXC50 (MAX_EFFECT 4.449648712) does the source give for `Cn1ncc2c(NCCO)nc(Nc3ccncc3)nc21` here?
The PXC50 was < 4.

What about the PXC50 (MAX_EFFECT 5.518763797) of the same compound?
Its PXC50 is < 4.

And the PXC50 (MAX_EFFECT -0.37037037)?
Its PXC50 is < 4.

Which PXC50 (MAX_EFFECT 4.750593824) does the source give for `Cn1ncc2c(Nc3ccc(F)c(F)c3)nc(NCCO)nc21` here?
Its PXC50 is < 4.

What about the PXC50 (MAX_EFFECT 5.660377358) of the same compound?
Its PXC50 is < 4.

And the PXC50 (MAX_EFFECT 14.59227468)?
The PXC50 was < 4.

With `NC1CCOc2c(Cl)cc(Cl)cc21` (configuration not stated) as the compound, how does the PXC50 (MAX_EFFECT 4.805491991) read?
The PXC50 was < 2.7.

What about the PXC50 (MAX_EFFECT 6.273764259) of the same compound?
Its PXC50 is < 3.

And the PXC50 (MAX_EFFECT 11.76470588)?
Its PXC50 is < 2.7.

And the PXC50 (MAX_EFFECT 23.54211663)?
The PXC50 was < 3.
